Test results taken from ChEMBL document CHEMBL1961873, “Compounds: GSK PKIS; Assays: Nanosyn kinase panel” (2012).

How the values were obtained:
[1] = target: CDK3/Cyclin E (Homo sapiens) (UniProt P24864+Q00526); conditions: at 1 µM;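 note: each figure is a mean percent inhibition of the CDK3/cyclin E complex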
[2] = target: Cyclin-dependent kinase 4 (Homo sapiens) (UniProt P11802); conditions: at 0.1 µM
[3] = target: Cyclin-dependent kinase 4 (Homo sapiens) (UniProt P11802); conditions: at 1 µM
[4] = target: Cyclin-dependent kinase 5 (Homo sapiens) (UniProt Q00535); conditions: at 0.1 µM
[5] = target: Cyclin-dependent kinase 5 (Homo sapiens) (UniProt Q00535); conditions: at 1 µM
[6] = target: Cyclin-dependent kinase 6 (Homo sapiens) (UniProt Q00534); conditions: at 0.1 µM
[7] = target: Cyclin-dependent kinase 6 (Homo sapiens) (UniProt Q00534); conditions: at 1 µM
[8] = target: Dual specificity protein kinase CLK2 (Homo sapiens) (UniProt P49760); conditions: at 0.1 µM
[9] = target: Dual specificity protein kinase CLK2 (Homo sapiens) (UniProt P49760); conditions: at 1 µM
[10] = target: Dual specificity protein kinase CLK3 (Homo sapiens) (UniProt P49761); conditions: at 0.1 µM
[11] = target: Dual specificity protein kinase CLK3 (Homo sapiens) (UniProt P49761); conditions: at 1 µM
[12] = target: Dual specificity tyrosine-phosphorylation-regulated kinase 1A (Homo sapiens) (UniProt Q13627); conditions: at 0.1 µM
[13] = target: Dual specificity tyrosine-phosphorylation-regulated kinase 1A (Homo sapiens) (UniProt Q13627); conditions: at 1 µM
[14] = target: Dual specificity tyrosine-phosphorylation-regulated kinase 1B (Homo sapiens) (UniProt Q9Y463); conditions: at 0.1 µM
[15] = target: Dual specificity tyrosine-phosphorylation-regulated kinase 1B (Homo sapiens) (UniProt Q9Y463); conditions: at 1 µM
[16] = target: T1, Dual specificity tyrosine-phosphorylation-regulated kinase 2 (Homo sapiens) (UniProt Q92630); conditions: at 0.1 µM
T1 sequence (whole entry): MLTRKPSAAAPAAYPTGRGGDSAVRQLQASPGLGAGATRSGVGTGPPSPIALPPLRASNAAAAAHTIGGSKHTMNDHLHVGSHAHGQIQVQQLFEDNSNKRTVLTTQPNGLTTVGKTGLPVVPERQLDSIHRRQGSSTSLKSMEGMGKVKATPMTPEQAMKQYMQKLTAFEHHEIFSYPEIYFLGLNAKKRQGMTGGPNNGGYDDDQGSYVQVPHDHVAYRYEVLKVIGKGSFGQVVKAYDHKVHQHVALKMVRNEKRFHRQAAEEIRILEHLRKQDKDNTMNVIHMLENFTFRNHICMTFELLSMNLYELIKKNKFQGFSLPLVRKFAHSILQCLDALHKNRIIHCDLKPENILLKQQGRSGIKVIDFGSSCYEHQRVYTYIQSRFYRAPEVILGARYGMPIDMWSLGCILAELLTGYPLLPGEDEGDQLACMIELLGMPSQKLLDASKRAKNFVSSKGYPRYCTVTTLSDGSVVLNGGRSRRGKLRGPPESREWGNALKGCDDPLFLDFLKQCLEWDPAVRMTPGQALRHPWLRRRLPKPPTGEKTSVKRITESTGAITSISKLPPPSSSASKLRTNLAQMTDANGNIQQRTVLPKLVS

[17] = target: T1, Dual specificity tyrosine-phosphorylation-regulated kinase 2 (Homo sapiens); conditions: at 1 µM
[18] = target: Glycogen synthase kinase-3 alpha (Homo sapiens) (UniProt P49840); conditions: at 0.1 µM
[19] = target: Glycogen synthase kinase-3 alpha (Homo sapiens) (UniProt P49840); conditions: at 1 µM
[20] = target: Glycogen synthase kinase-3 beta (Homo sapiens) (UniProt P49841); conditions: at 0.1 µM;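 note: values are mean percent inhibition of GSK3B activity, from the GSK Published Kinase Inhibitor Set (PKIS) screening dataset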
Glycogen synthase kinase-3 beta (Homo sapiens), sequence (P49841 whole entry, looked up): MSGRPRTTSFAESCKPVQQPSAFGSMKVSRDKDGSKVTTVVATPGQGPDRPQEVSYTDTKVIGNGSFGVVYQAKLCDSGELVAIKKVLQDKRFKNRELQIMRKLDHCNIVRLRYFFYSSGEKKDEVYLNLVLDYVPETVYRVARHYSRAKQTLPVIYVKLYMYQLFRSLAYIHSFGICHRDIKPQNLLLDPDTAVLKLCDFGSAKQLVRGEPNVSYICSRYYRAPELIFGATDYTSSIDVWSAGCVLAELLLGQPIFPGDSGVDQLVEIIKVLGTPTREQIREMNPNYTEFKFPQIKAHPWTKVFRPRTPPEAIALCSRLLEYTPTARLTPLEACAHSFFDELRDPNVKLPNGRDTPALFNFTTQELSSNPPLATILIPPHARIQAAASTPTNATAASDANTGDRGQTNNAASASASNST

CDK3/Cyclin E (Homo sapiens), sequence (P24864 whole entry, looked up): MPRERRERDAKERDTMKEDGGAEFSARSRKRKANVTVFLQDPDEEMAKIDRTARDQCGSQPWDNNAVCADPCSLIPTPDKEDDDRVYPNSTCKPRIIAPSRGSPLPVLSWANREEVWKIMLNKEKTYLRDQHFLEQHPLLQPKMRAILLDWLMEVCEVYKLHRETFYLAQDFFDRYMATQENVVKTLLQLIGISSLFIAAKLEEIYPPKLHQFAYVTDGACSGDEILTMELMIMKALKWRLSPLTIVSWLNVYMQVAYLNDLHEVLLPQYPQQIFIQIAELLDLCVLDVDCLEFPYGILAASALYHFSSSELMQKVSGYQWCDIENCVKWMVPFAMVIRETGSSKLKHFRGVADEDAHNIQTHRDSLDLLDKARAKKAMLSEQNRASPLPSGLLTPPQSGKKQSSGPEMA
CDK3/Cyclin E (Homo sapiens), sequence (Q00526 whole entry, looked up): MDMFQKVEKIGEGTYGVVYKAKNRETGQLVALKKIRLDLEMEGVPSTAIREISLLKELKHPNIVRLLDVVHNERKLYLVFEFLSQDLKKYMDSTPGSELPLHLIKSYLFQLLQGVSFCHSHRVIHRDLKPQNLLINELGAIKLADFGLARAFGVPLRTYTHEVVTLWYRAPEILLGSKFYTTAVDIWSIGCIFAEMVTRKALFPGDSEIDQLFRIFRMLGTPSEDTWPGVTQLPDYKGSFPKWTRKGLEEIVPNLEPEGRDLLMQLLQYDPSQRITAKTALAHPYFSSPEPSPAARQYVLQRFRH
Dual specificity tyrosine-phosphorylation-regulated kinase 1B (Homo sapiens), sequence (Q9Y463 whole entry, looked up): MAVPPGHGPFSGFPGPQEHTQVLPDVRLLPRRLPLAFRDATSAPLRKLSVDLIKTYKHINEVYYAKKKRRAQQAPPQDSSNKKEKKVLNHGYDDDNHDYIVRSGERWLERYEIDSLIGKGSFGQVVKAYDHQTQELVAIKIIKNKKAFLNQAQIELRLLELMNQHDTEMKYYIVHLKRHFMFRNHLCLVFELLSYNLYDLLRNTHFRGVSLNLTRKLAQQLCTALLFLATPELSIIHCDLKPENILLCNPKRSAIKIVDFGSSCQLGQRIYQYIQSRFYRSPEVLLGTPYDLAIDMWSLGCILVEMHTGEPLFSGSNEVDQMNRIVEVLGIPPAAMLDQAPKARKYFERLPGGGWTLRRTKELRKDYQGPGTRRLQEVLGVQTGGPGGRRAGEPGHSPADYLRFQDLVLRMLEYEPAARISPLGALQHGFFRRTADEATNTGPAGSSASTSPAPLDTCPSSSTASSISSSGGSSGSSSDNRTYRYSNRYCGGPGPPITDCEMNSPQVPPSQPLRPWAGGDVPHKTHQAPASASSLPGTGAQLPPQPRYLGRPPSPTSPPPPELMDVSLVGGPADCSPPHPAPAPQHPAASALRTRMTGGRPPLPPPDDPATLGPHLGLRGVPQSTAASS
Glycogen synthase kinase-3 alpha (Homo sapiens), sequence (P49840 2-483 limits assumed): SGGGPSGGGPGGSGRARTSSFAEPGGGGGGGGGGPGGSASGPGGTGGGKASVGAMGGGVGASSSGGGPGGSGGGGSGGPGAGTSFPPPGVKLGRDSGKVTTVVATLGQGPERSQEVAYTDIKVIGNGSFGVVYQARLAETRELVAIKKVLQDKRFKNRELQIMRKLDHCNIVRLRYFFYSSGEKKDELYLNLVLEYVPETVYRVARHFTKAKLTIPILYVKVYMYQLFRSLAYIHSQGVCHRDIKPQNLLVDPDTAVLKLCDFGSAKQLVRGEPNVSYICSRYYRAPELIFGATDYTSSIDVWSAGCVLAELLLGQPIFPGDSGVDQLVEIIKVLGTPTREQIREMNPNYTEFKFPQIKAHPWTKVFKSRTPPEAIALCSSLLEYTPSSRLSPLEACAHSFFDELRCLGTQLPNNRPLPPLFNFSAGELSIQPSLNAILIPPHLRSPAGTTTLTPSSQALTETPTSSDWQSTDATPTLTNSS
Cyclin-dependent kinase 4 (Homo sapiens), sequence (P11802 whole entry): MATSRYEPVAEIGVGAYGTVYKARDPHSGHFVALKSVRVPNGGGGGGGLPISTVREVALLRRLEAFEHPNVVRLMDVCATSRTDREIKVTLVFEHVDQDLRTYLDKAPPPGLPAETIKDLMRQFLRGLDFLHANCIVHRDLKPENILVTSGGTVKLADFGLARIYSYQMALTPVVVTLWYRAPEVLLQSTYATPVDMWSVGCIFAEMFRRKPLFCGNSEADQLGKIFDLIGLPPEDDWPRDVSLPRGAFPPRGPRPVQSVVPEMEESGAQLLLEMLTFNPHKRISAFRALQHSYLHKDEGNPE
Dual specificity protein kinase CLK3 (Homo sapiens), sequence (P49761 whole entry, looked up): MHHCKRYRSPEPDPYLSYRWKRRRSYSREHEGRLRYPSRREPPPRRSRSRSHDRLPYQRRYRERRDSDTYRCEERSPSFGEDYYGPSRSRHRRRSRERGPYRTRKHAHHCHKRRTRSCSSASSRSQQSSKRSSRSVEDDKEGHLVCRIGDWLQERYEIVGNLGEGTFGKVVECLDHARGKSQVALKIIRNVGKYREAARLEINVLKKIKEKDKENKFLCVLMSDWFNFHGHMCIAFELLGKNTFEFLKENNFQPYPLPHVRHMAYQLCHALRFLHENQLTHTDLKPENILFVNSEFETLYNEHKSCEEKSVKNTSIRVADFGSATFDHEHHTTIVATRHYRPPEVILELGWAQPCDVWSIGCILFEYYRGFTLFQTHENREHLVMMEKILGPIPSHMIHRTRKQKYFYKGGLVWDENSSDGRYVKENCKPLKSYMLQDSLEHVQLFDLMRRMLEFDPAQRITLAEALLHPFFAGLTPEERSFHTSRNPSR
Dual specificity protein kinase CLK2 (Homo sapiens), sequence (P49760 whole entry, looked up): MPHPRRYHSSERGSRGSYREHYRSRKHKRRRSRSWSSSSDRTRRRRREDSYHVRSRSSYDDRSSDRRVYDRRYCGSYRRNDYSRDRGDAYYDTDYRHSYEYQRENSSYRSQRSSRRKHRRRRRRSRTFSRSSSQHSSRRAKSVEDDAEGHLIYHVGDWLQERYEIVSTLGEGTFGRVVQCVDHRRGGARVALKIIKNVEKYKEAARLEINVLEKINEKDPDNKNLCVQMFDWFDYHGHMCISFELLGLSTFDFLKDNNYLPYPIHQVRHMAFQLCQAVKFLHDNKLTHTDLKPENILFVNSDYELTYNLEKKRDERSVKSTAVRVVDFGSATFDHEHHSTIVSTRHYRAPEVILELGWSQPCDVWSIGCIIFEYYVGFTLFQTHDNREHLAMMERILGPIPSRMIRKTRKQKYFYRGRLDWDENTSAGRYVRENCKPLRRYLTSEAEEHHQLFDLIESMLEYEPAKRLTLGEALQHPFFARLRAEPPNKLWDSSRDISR
Cyclin-dependent kinase 6 (Homo sapiens), sequence (Q00534 whole entry): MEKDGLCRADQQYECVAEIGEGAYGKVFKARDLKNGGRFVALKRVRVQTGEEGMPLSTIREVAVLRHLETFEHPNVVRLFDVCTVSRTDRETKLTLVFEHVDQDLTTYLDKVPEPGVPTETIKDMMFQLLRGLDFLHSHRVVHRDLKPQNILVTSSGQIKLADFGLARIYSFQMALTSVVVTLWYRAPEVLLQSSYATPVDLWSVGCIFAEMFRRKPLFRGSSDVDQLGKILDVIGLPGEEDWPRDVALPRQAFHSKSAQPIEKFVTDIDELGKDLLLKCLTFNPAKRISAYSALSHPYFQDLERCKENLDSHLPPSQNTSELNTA
Cyclin-dependent kinase 5 (Homo sapiens), sequence (Q00535 whole entry, looked up): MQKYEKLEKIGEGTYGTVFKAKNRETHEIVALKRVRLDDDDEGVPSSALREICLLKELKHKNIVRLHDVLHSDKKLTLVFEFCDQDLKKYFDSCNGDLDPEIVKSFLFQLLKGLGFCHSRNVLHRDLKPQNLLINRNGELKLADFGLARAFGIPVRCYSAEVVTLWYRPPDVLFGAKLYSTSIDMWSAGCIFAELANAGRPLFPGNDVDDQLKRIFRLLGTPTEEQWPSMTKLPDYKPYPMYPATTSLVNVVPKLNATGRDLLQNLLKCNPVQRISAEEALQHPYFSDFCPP

Structure (SMILES)	inhibition [1]	inhibition [2]	inhibition [3]	inhibition [4]	inhibition [5]	inhibition [6]	inhibition [7]	inhibition [8]	inhibition [9]	inhibition [10]	inhibition [11]	inhibition [12]	inhibition [13]	inhibition [14]	inhibition [15]	inhibition [16]	inhibition [17]	inhibition [18]	inhibition [19]	inhibition [20]
COc1ccc2ncnc(Nc3ccc(OCc4ccccc4)cc3)c2c1	-1.97%	0.76%	0.15%	0.36%	0.72%	-0.31%	1.08%	1.07%	0.25%	0.35%	1.64%	1.05%	3.73%	-0.87%	1.35%	1.27%	2.65%	1.55%	4.44%	1.06%
O=C1Nc2ccccc2/C1=C/Nc1ccc2[nH]c(=O)[nH]c2c1	8.57%	3.34%	11.3%	3.13%	24.1%	18.1%	59%	6.03%	30.4%	1.23%	4.44%	6.01%	23.3%	2.68%	16.1%	4.31%	11.1%	3.7%	14.4%	2.99%
O=C(Nc1ccc(Oc2ccc3[nH]c(NC(=O)c4ccco4)nc3c2)cc1)Nc1cc(C(F)(F)F)ccc1F	0.77%	-4.32%	-2.74%	-4.37%	-4.57%	-1.5%	-3.48%	0.35%	0.71%	-3.23%	-2.83%	-3.75%	-1.33%	-3.67%	-1.57%	0.62%	0.74%	-1.87%	2.71%	-2.51%
[O-][S+]1CCN(Cc2ccc(-c3ccc4ncnc(Nc5ccc(OCc6ccccc6)c(Cl)c5)c4c3)o2)CC1	-1.44%	0.13%	3.22%	0.19%	0.51%	-0.89%	0.14%	-0.72%	0.49%	0.43%	-0.64%	1.81%	2.81%	0.05%	0.51%	1.29%	0.17%	1.1%	1.03%	0.33%
c1ccc(Nc2ncc(-c3ccccc3)o2)cc1	5.78%	3.04%	11.5%	2.22%	10.4%	2.71%	21.7%	0.96%	3.74%	-0.17%	1.62%	3.02%	2.66%	-0.02%	1.13%	4.52%	5.66%	4.96%	15.8%	5.53%
Cc1ccc(Nc2ccnc(Nc3cccc(C(N)=O)c3)n2)cc1O	4.71%	-2.5%	1.32%	-3.13%	1.46%	-1.97%	-0.13%	1.32%	6.94%	-0.76%	3.09%	2.45%	26.5%	-1.03%	11.8%	2.25%	7.18%	0.67%	14.9%	0.74%
C[C@@H](Oc1cc(-n2cnc3ccc(OCC4CCN(C)CC4)cc32)sc1C(N)=O)c1ccccc1C(F)(F)F	0.6%	-1.73%	1%	0.01%	3.08%	-3.79%	-1.66%	1.74%	9.73%	-0.19%	3.73%	-2.42%	2.47%	0.26%	2.2%	-2.57%	-2.94%	-0.56%	2.65%	-0.31%
CN1CCN(C(=O)c2ccc(NC(=O)Nc3ccc(N(C)c4ccnc(Nc5ccc(CS(C)(=O)=O)cc5)n4)cc3)cc2)CC1	2.12%	2.05%	5.68%	1.54%	8.48%	-6.28%	3.8%	0.17%	3.57%	0.18%	-0.46%	-0.03%	-2.1%	0.37%	-2.01%	2.14%	4.06%	2.9%	4.98%	1.98%
Cc1nc(-c2ccccc2)n2nc(NCCCN3CCOCC3)ncc12	0.9%	4.19%	15.2%	0.75%	2.62%	13.8%	52.7%	3.46%	10.1%	0.04%	1.74%	1.71%	19%	1.12%	7.26%	1.55%	5.9%	5.02%	13.1%	4.78%
NS(=O)(=O)c1ccc(-c2cc3ccncc3cc2OCc2ccccc2)cc1	-0.11%	2.12%	0.84%	-0.11%	-1.18%	3.37%	2.89%	0.98%	2.04%	1.44%	3.69%	1.26%	4.84%	0.97%	2.12%	2.46%	3.11%	2.45%	4.95%	2.08%
CC(C)c1ccc(Nc2nccc(-c3cnn4ncccc34)n2)cc1	39%	9.51%	39.5%	12.7%	51.4%	3.4%	19.4%	14%	65.3%	3.13%	14%	40.6%	81.2%	43.4%	82.1%	2.73%	14%	35.6%	76%	31.3%
Cc1ccc(O)cc1Nc1ccnc2ccc(S(C)(=O)=O)cc12	-3.13%	3.24%	4.37%	0.36%	2.61%	-4.64%	3.72%	2.47%	7.17%	1.75%	3.42%	4.16%	12.6%	0.55%	2.94%	3.03%	4.88%	2.64%	1.72%	1.89%
COC(=O)c1cncc(/C=C/c2c(C)cc(O)cc2C)c1	-1.29%	2.45%	3.9%	1.02%	3.28%	4.33%	4.14%	-0.85%	2.84%	2.11%	3.16%	2.81%	7.4%	0.83%	4.47%	3.09%	4%	7.07%	14.3%	6.58%
CN(c1ccc(NC(=O)Nc2ccc(OC(F)(F)F)cc2)cc1)c1ccnc(Nc2cccc(S(N)(=O)=O)c2)n1	3.98%	0.85%	6.76%	0.45%	5.8%	2.09%	27.4%	1.61%	-2.84%	0.59%	1.99%	1.32%	1.5%	-2.14%	-0.44%	2.23%	3.14%	2.09%	9.4%	0.92%
O=S(=O)(CCOCc1ccc(-c2ccc3ncnc(Nc4ccc(OCc5cccc(F)c5)c(Cl)c4)c3c2)o1)c1ccccc1	-2.84%	0.35%	4.69%	4.26%	5.68%	0.17%	3.76%	-0.59%	1.39%	0.11%	0.14%	1.15%	1.59%	-0.1%	2.9%	0.96%	2.34%	2.99%	5.63%	2.14%
OCc1ccc(-c2nc(-c3ccccn3)c(-c3ccc4c(c3)OCO4)[nH]2)cc1	1.76%	2.89%	3.75%	0.69%	1.21%	-1%	2.55%	1.74%	4.27%	1.94%	2.95%	1.82%	4.86%	0.33%	0.97%	2.62%	3.63%	2.15%	4.5%	2.21%
Cc1ccc2c(c1)/C(=N/Nc1ccc(S(N)(=O)=O)cc1)C(=O)N2	57.3%	1.36%	16.9%	9.16%	45.2%	-2.12%	36.9%	1.98%	3.06%	-1.33%	-0.91%	-1.04%	2.94%	-1.01%	1.94%	0.43%	-0.62%	4.1%	31.3%	1.9%
CS(=O)(=O)CCNCc1nc(-c2ccc3ncnc(Nc4ccc(OCc5cccc(C(F)(F)F)c5)cc4)c3c2)cs1	-0.52%	4.15%	3.83%	0.46%	-0.01%	-2.37%	3.31%	-2.75%	1.02%	0.04%	-1.22%	-1.28%	-1.8%	0.58%	2.3%	1.36%	1.03%	6.47%	4.93%	5.25%
COc1cc2ncnc(Nc3ccc(C)c(O)c3)c2cc1OC	-1.71%	4.46%	6.21%	0.92%	2.99%	-0.81%	4.49%	1.85%	0.29%	1.39%	2.38%	5.24%	7.48%	0.95%	4.18%	2.96%	4.5%	4.81%	8.57%	4.62%
CN(C)c1cc2c(Nc3ccc4c(cnn4Cc4ccccc4)c3)ncnc2cn1	-0.2%	2.4%	4.36%	0.57%	1.24%	-3.6%	-0.22%	0.87%	-0.06%	0.92%	1.41%	2.17%	6.83%	1.02%	3.5%	2.42%	2.63%	1.84%	5.95%	1.16%
CCCN1CCCC(c2ccc(Nc3nc(Nc4cc(F)ccc4C(N)=O)c4cc[nH]c4n3)c(OC)c2)C1 (stereo not given)	0.01%	3.53%	12.1%	0.43%	5.92%	-2.09%	8.41%	67.3%	93.8%	4.01%	22.3%	67.5%	82.7%	72%	82.4%	36.3%	82.3%	1.49%	2.99%	0.7%
COc1ccc(-c2nn3ncccc3c2-c2ccnc(Nc3cccc(C(F)(F)F)c3)n2)cc1	-2.93%	1.42%	3.64%	0.07%	1.77%	-1.93%	-0.66%	0.06%	-1.44%	-0.4%	0.95%	2.09%	1.66%	-0.34%	1.16%	1.77%	0.78%	2.36%	2.7%	1.41%
CCS(=O)(=O)c1ccc(OC)c(Nc2ncc(-c3cccc(OC)c3)o2)c1	3.18%	1.8%	3.35%	0.02%	1.71%	3.87%	5.07%	34.8%	86%	2.36%	13.2%	8.22%	41.4%	6.86%	37.7%	3.86%	18.4%	1.96%	9.4%	2.23%
CCn1c(-c2nonc2N)nc2c(C#CC(C)(C)O)nc(OCCNC)cc21	-2.48%	5.94%	6.73%	1.64%	1.77%	-0.39%	-2.07%	1.52%	3.81%	-0.84%	0.43%	2.71%	2.94%	-0.33%	-0.29%	5.86%	5.26%	11.6%	49.9%	8.59%
N#Cc1cccc(Nc2nccc(-c3cnn4ncccc34)n2)c1	99.9%	71%	83.7%	80.3%	87%	61.9%	84%	98.9%	96.9%	56.7%	78.4%	81.7%	86.4%	81.3%	86.5%	20.3%	71.5%	85.3%	89.5%	84.1%
Nc1nccc(-c2c(-c3ccc(F)cc3)ncn2CCCN2CCOCC2)n1	-2.47%	3.06%	2.9%	0.16%	0.47%	-2.14%	0.98%	0.47%	0.74%	1.31%	1.24%	2.64%	3.19%	0.74%	0.15%	3.1%	4.1%	1.73%	4.53%	0.93%
CN(C)C(=O)O[C@H]1CN[C@H](C#Cc2cc3ncnc(Nc4ccc(OCc5cccc(F)c5)c(Cl)c4)c3s2)C1	-2.05%	1.82%	1.04%	0.51%	0.96%	2.1%	4.47%	-0.97%	0.42%	1.51%	1.86%	1.54%	3.38%	0.21%	0.78%	2%	2.24%	1.64%	5.51%	1.31%
